# Test results as given in PubChem BioAssay AID485275 (NMMLSC, 2010).
# Out of some 330,000 compounds screened, about 1,400 (0.42%) were called active. Shown is part of a subset that was picked to be rich in actives. A number with no mark means an inactive call.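 Rule for the calls: active = plate passing quality check with inhibition over a set limit, or well fluorescence over plate mean plus 4 SD; inactive = the rest.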
# Assay: inhibitors of Candida efflux pumps in yeast, primary screen, S. cerevisiae, Nile Red, multiplex (AID 485275);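 note: Nile Red retained in pooled yeast measured as flow cytometry median fluorescence; 0% = buffer negative control and 100% = Enniatin B positive control; higher means more Nile Red kept so more efflux inhibition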
# Conditions: S. cerevisiae Candida pump triplex, at 10 µM, hits give high values
row,SMILES,inhibition
1,CCCCOc1ccc(C(=O)NCC(=O)OCC(=O)c2c(N)n(C)c(=O)n(C)c2=O)cc1,0.65% (active)
2,CCc1ccc(NC(=O)Cn2ncn3c(cc4ccccc43)c2=O)cc1,0.97% (active)
3,CCOC(=O)C1(Cc2cccc(OC)c2)CCCN(C(=O)CCSC)C1 (stereo not drawn),0.41%
4,CSc1cccc(NC(=O)C2CCCN2S(=O)(=O)c2ccc3c(c2)CCC(=O)N3)c1 (stereo not drawn),0.16%
5,CN(C)c1ccc(/C=N/NC(=O)c2ccc(Cn3cc(Br)cn3)o2)cc1,-0.5%
6,CC(=O)Nc1ccc(/C(C)=N/NC(=O)CN(c2ccccc2Br)S(C)(=O)=O)cc1,0.36%
7,Cc1ccc(C(=O)NC(=S)Nc2ccc(N3CCOCC3)cc2)cc1,0%
8,CN(CCNC(=O)c1cc2c(-c3ccccc3F)nn(C)c2s1)C1CCCCC1,0%
9,O=C(NN1C(=O)C2CCCCC2C1=O)c1ccco1 (stereo not drawn),-0.1%
10,O=c1c2ccccc2oc2nc(C3CCCCC3)n(Cc3ccco3)c(=O)c12,-0.05%
11,CCc1ccc(OCC(=O)OCC(=O)c2c(N)n(C)c(=O)n(C)c2=O)cc1,-0.05%
12,O=C(NCc1ccncc1)C(=O)NCC1OCCN1S(=O)(=O)c1ccc(Br)cc1 (stereo not drawn),0.06%
13,COc1ccc(CNc2ccc3c(c2)CCC3)cc1OC,0%
14,Cc1ccc(N=C2NC(=O)/C(=C/C=C/c3ccco3)S2)cc1C,2.76% (active)
15,Cc1c(CCOC(=O)CC23CC4CC(CC(C)(C4)C2)C3)sc[n+]1Cc1ccc([N+](=O)[O-])cc1,0.61% (active)
16,Cc1nn(C)cc1C(=O)Nc1ccccc1Br,6.48% (active)
17,NNC(=O)CSc1nnc(-c2ccccc2)n1-c1ccccc1,0.17%
18,O=S(=O)(c1ccc2c(c1)OCCO2)N1CCc2ccccc21,0.34%
19,COC(=O)/C(=C1\Oc2ccc(C(C)(C)C)cc2S1)C(F)(F)F,-0.15%
20,Cc1csc(NC(=O)c2ccc(C)s2)n1,0.06%
21,Cc1ccc(S(=O)(=O)N2CC(C)N(S(C)(=O)=O)C2)cc1 (stereo not drawn),-0.07%
22,O=C(OCc1ccc(Br)cc1)c1cccc(-c2nnc(-c3ccccc3)o2)c1,0.06%
23,O=C(N/N=C/C=C/c1ccccc1)C1CC1(c1ccccc1)c1ccccc1 (stereo not drawn),-0.21%
24,O=C1CCN(CCc2ccccc2)CCN1CCOc1ccccc1,-0.09%

row,SMILES,inhibition
1,COc1ccc(Cc2nc3ccc(C(=O)N4CCC(N(C)C)C4)cc3o2)cc1 (stereo not drawn),-0.47%
2,CCOc1ccc(C2/C(=C(/O)c3ccc4c(c3)CC(C)O4)C(=O)C(=O)N2CCCn2ccnc2)cc1 (stereo not drawn),4.24% (active)
3,Cc1csc(NC(=O)c2ccc(-c3ccc(Cl)cc3Cl)o2)n1,16.6% (active)
4,O=C(NCc1ccc2c(c1)OCO2)c1cc(F)c(F)cc1Cl,0.18%
5,CN1CCN(S(=O)(=O)c2ccc(NC(=O)C3CCCO3)cc2)CC1 (stereo not drawn),-0.16%
6,Cc1nnc(SCC(=O)NC(=O)NC2CCCC2)n1N,0.12%
7,CCOC(OCC)c1ccc(/C=C\c2nccc(N)n2)cc1,-0.05%
8,Cc1ccc(-c2nn(-c3ccc(F)cc3)cc2C(=O)NCC(c2cccs2)N2CCOCC2)cc1 (stereo not drawn),0.02%
9,CCCCN1C(=O)/C(=C2/C=CC=CN2C)SC1=S,0.04%
10,CC(/C=N/NC(=O)c1cc(-c2ccc3ccccc3c2)n[nH]1)=C\c1ccco1,0.5% (active)
11,Cc1oc2cc3oc(=O)ccc3cc2c1C,2.16% (active)
12,CC1CCc2c(sc(NC(=O)c3ccc(Cn4cc(Br)cn4)o3)c2C(N)=O)C1 (stereo not drawn),0.29% (active)
13,CCn1ncc(C2=NOC(C(=O)Nc3ccccc3C(=O)OC)C2)c1C (stereo not drawn),-0.18%
14,Cc1ccc(CN2CCN(Cc3cccc(C)n3)CC2CCO)cc1 (stereo not drawn),-0.07%
15,CSCCC(NC(=O)COc1ccccc1)C(=O)OCC(=O)c1cc2ccccc2o1 (stereo not drawn),-0.18%
16,O=C(Cn1c(COc2ccccc2)nc2ccccc21)Nc1cc(Cl)c(Cl)cc1Cl,0.72% (active)
17,COc1ccccc1N=C1SC(C)CN1C(=O)C1CCC1 (stereo not drawn),0.03%
18,O=c1[nH]c2ccccc2n2c(-c3ccccc3)nnc12,0.01%
19,O=C(Nc1nccs1)c1cc(S(=O)(=O)N2CCOCC2)c(Cl)cc1Cl,-0.05%
20,Cc1ccc(C(=O)COC(=O)CCN2C(=O)C3C4CCC(C4)C3C2=O)cc1C (stereo not drawn),-0.13%
21,CCCN1CNC(=S)N(CCc2ccccc2)C1,-0.07%
22,CCCCC(NS(=O)(=O)c1ccc(C)cc1)C(=O)Oc1ccc2c3c(c(=O)oc2c1)CCC3 (stereo not drawn),0.09%
23,Cc1cccc(C)c1NC(=O)C(Cl)C(=O)c1ccccc1 (stereo not drawn),0.07%
24,O=C(COc1ccc(Cl)cc1)Nc1ccc2c(c1)OCO2,0.16%

row,SMILES,inhibition
1,COc1cccc(N(CC(=O)NC2CCCC2)C(=O)Cn2nnc(-c3ccc(C)o3)n2)c1,-0.2%
2,CCOC(=O)CNC(=O)/C=C/c1c(Cl)cccc1Cl,-1.16%
3,CCOc1ccc(NC(=O)CN(C)C(=O)COc2cccc(CC)c2)cc1OCC,0.06%
4,Cc1ccc(-n2c(C)cc(/C=N\NC(=O)CC(=O)NC(C)C)c2C)cc1,-0.13%
5,Cc1ccccc1Nc1nc(-c2cccnc2)cs1,0.3%
6,CC(C)C(=O)N1CCN(c2nc(-c3ccccc3)c3c(c2C#N)CC(C)(C)OC3)CC1,-0.13%
7,CCOC(=O)N1CCN(C(=O)C2CCN(S(C)(=O)=O)CC2)CC1,-0.13%
8,Cc1ccc(C)c(-n2nnnc2SCC(=O)c2c(N)n(C)c(=O)n(C)c2=O)c1,-0.07%
9,CCC1(CC)NC(=O)N(CC(=O)OCC(=O)NC(=O)c2ccccc2)C1=O,0.07%
10,COc1ccc2cc(C3=CC(=O)C[C@H](c4ccc5c(c4)OCO5)C3)ccc2c1,-0.01%
11,CCn1c(/C=C/c2ccc([N+](=O)[O-])o2)nc2ccccc2c1=O,1.26% (active)
12,O=C(c1cc(-c2ccco2)nc2ccccc12)N(Cc1nnc(-c2ccc(Cl)cc2)o1)C1CC1,0.11%
13,Cc1ccccc1OCC(=O)Nc1nc(C)c(C(=O)N(C)C)s1,-0.09%
14,CCOc1ccc2nc(Cl)c(C3CC(c4ccccc4)=NN3C(=O)c3cccs3)cc2c1 (stereo not drawn),0.46% (active)
15,CCn1c(=O)c(C(=O)NCc2ccc3c(c2)OCO3)c(O)c2ccccc21,-0.11%
16,CCCc1nc(N2CCN(C)CC2)c2sc(=S)n(-c3ccccc3)c2n1,0.75% (active)
17,C[C@@H]1NC(=O)c2cc([N+](=O)[O-])cc(F)c2NCCC[C@@H](C(N)=O)NC(=O)[C@H](CC(N)=O)NC1=O,-0.03%
18,CCOCCCn1c(NN)nc2ccccc2c1=O,0.04%
19,O=C(NCC(=O)N1CCN(c2ncc(C(F)(F)F)cc2Cl)CC1)c1ccc(Br)o1,-0.34%
20,O=S(=O)(NCC1OCCc2ccccc21)c1ccccc1 (stereo not drawn),-0.08%
21,O=C(O)c1ccccc1-c1ccccc1C(=O)Nc1ccccc1Br,-0.16%
22,Cc1ccc(C(=O)Nc2nc3ccc(Cl)cc3s2)o1,-0.17%
23,Cc1cccc(NC(=O)COc2ccc(Br)cc2C)n1,-0.04%
24,O=C(/C=C/c1ccc([N+](=O)[O-])cc1)NCCSCc1ccco1,0.15%

row,SMILES,inhibition
1,Cc1nn(C)cc1C(=O)c1ccccc1,-0.06%
2,Cc1ccc2c(C)c(C(=O)N(C)Cc3ccncn3)oc2c1C,1.25%
3,C[n+]1ccc(/C=C/c2c[nH]c3ccccc23)cc1,2.57% (active)
4,O=C(CCC(=O)N1CCCC1)Nc1ccc([N+](=O)[O-])cc1,0.32%
5,COc1ccccc1NC(=O)C1CCCN1S(=O)(=O)c1ccc(Cl)cc1 (stereo not drawn),0.94% (active)
6,CCCCCCCCCCCCCCCC(=O)OC/C=C(C)/C=C/C=C(C)/C=C/C1=C(C)CCCC1(C)C,1.61% (active)
7,O=C(CSC1CC(=O)N(CCc2ccccc2)C1=O)Nc1ccc(Cl)cc1 (stereo not drawn),0.17%
8,Cc1ccc(C(=O)Nc2ccc(NC(=O)c3cccs3)cc2)c(C)c1,0.18%
9,CC(=O)Nc1ccc(S(=O)(=O)N2CCC(C(=O)NC3CC3)CC2)cc1,-0.06%
10,CC(=O)Nc1ccc(S(=O)(=O)NC(C)C(=O)OCCOc2ccc(F)cc2)cc1 (stereo not drawn),-0.06%
11,COc1ccc(-c2sc3ccccc3c2-c2ccc(OCCN3CCOCC3)cc2)cc1,0.31%
12,COc1cccc(NC(=O)CN(C)C(=O)Cc2ccc(Cl)cc2Cl)c1,-0.07%
13,O=C(CSc1nnc(-c2cccnc2)n1Cc1ccco1)c1ccc(Cl)c(Cl)c1,0.84% (active)
14,Nc1nc(O)c(CC(=O)O)s1,0.36%
15,N#C/C(=C/c1ccc(N2CCCCC2)o1)C(=O)NCCc1c[nH]c2ccccc12,-0.28%
16,COc1ccc(NC(=O)Cn2ncn3c(cc4ccccc43)c2=O)c(OC)c1OC,0.03%
17,O=C(CN1C(=O)c2cccnc2Oc2ccc(Cl)cc21)NCCc1ccccc1,-0.23%
18,O=C(Nc1ccc(NC(=O)c2cccs2)cc1)c1ccc2ccccc2c1,1.22% (active)
19,CCN(CC)CCNC(=O)CCCCCn1c(=O)[nH]c2cc(C(=O)OC)ccc2c1=O,-0.02%
20,O=C(CCCCCn1c(=O)[nH]c2ccccc2c1=O)NCCc1c[nH]c2ccccc12,0.52% (active)
21,Cc1cccc(-n2c(N)c(C(=O)N3CCN(C)CC3)sc2=S)c1,-0.2%
